NF-kB reporter, IRF reporter and viability score data for 13 compounds are collected here from the supplement of paper PMC10646978.

± gives the standard deviation.

Settings in all cases: modulator concentration 10 µM
Assay [1] has as its system RAW-Dual (murine macrophage reporter line). Kind of assay: NF-kB reporter (SEAP) activity fold change vs agonist alone; higher = enhanced NF-kB activity. In a few lines:
(§1)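 RAW-Dual murine macrophage reporter cells were plated at 50 000 per well in 384-well plates, pin-transferred compound to 10 μM final, and pre-incubated for 1 hour at 37 °C before a PRR agonist was added and the cells incubated overnight. NF-κB activity was read from supernatant SEAP with QUANTI-Blue at 620 nm absorbance, and IRF activity from Lucia luciferase with QUANTI-Luc by luminescence. Each signal was expressed as fold change by dividing by the mean agonist-only control on the same plate. Two replicate plates were averaged, with errors obtained by propagation.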

Assay [2] shares this test system. Put plainly: IRF reporter (Lucia luciferase) activity fold change vs agonist alone; higher = enhanced IRF activity. In a few lines:
as §1

Assay [3] shares this test system. Put plainly: viability score (confluency relative to resting cells, overnight) (fraction); higher = more viable, active = viable (0.7 or more). In a few lines: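 RAW-Dual macrophages in 384-well plates were exposed overnight to compound at 10 μM final. Confluency was imaged with IncuCyte, and two confluency masks were generated with IncuCyte software over all imaged wells. The viability score is confluency expressed relative to resting cells. Compounds were called viable if both masks exceeded 70% of resting cells.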

[4] abbreviates: agonist: CpG ODN 1826 0.5 ug/mL.

As for `Cc1c(C)n2c3c(=O)n(CC=Cc4ccccc4)c(=O)n(C)c3nc2n1CCOCCO`, the NF-kB reporter in assay [1] (setting [4]) is 0.702 ± 0.046; in assay [1] (agonist: LPS 0.1 ug/mL), 1.16 ± 0.091; in assay [1] (agonist: MPLA […]), 1.03 ± 0.17. Besides, the IRF reporter in assay [2] (agonist: 3'3'-cGAMP 10 ug/mL) is 0.98 ± 0.055; in assay [2] (agonist: LPS 0.1 ug/mL) it was 1.03 ± 0.063; in assay [2] (agonist: MPLA […]), 1.09 ± 0.085. For the same compound, in assay [3], the viability score is 0.955 (active).

In the case of `COc1ccc(Nc2nc(N3CCCC(C)C3)nc3[nH]ncc23)cc1` (stereo unspecified), the NF-kB reporter in assay [1] (setting [4]) is 0.608 ± 0.03; in assay [1] (agonist: LPS 0.1 ug/mL) it was 0.617 ± 0.051; in assay [1] (agonist: MPLA […]), 0.768 ± 0.048. Further, the IRF reporter turned out to be 0.623 ± 0.045 in assay [2] (agonist: 3'3'-cGAMP 10 ug/mL), 0.905 ± 0.21 in assay [2] (agonist: LPS 0.1 ug/mL) and 1.32 ± 0.46 in assay [2] (agonist: MPLA […]). For the same compound, the viability score in assay [3] was 0.264 (inactive).

Turning to `CC(C)(O)CNC(=O)c1cccc([N+](=O)[O-])c1`, the NF-kB reporter came out at 0.928 ± 0.074 in assay [1] (setting [4]), 0.96 ± 0.11 in assay [1] (agonist: LPS 0.1 ug/mL) and 0.954 ± 0.058 in assay [1] (agonist: MPLA […]). Moreover, the IRF reporter came to 0.811 ± 0.12 in assay [2] (agonist: 3'3'-cGAMP 10 ug/mL), 0.971 ± 0.15 in assay [2] (agonist: LPS 0.1 ug/mL) and 0.979 ± 0.23 in assay [2] (agonist: MPLA […]). Further, the viability score in assay [3] was 0.995 (active).

`CCc1c(C)[nH]c2c1C(=O)C(CN1CCOCC1)CC2.Cl` (stereo unspecified): the NF-kB reporter in assay [1] (setting [4]) is 0.108 ± 0.0046; in assay [1] (agonist: LPS 0.1 ug/mL), 0.221 ± 0.024; in assay [1] (agonist: MPLA […]), 0.714 ± 0.042. The values for the IRF reporter in assay [2] (agonist: 3'3'-cGAMP 10 ug/mL), in assay [2] (agonist: LPS 0.1 ug/mL) and in assay [2] (agonist: MPLA […]) were 0.752 ± 0.039, 1.5 ± 0.24 and 1.4 ± 0.43, respectively. In assay [3], the viability score is 0.855 (active).

With `CCOC(=O)c1ccc(-c2ccc(C=C(C#N)C(=O)Nc3ccc(F)cc3)o2)cc1`, the NF-kB reporter worked out at 0.979 ± 0.09 in assay [1] (setting [4]), 1.08 ± 0.063 in assay [1] (agonist: LPS 0.1 ug/mL) and 1.05 ± 0.068 in assay [1] (agonist: MPLA […]). Also, the IRF reporter in assay [2] (agonist: 3'3'-cGAMP 10 ug/mL) was found to be 0.929 ± 0.042; in assay [2] (agonist: LPS 0.1 ug/mL), 1.29 ± 0.25; in assay [2] (agonist: MPLA […]), 1.06 ± 0.14. The viability score in assay [3] is 1.01 (active).

Consider `COc1ccc(-c2coc3cc(O)ccc3c2=O)cc1`, for which the NF-kB reporter in assay [1] (setting [4]) amounted to 0.956 ± 0.29; in assay [1] (agonist: LPS 0.1 ug/mL) it was 1.1 ± 0.1; in assay [1] (agonist: MPLA […]) it was 0.992 ± 0.13. Also, the IRF reporter in assay [2] (agonist: 3'3'-cGAMP 10 ug/mL) came to 0.904 ± 0.034; in assay [2] (agonist: LPS 0.1 ug/mL) it was 1.06 ± 0.1; in assay [2] (agonist: MPLA […]), 1.05 ± 0.17. Further, in assay [3], the viability score is 1.01 (active).

On to `CC(C)(C)C1CCC(OC(=O)CCC(=O)O)CC1` (stereo unspecified), for which the figures for the NF-kB reporter in assay [1] (setting [4]), in assay [1] (agonist: LPS 0.1 ug/mL) and in assay [1] (agonist: MPLA […]) were 0.999 ± 0.16, 0.931 ± 0.073 and 0.903 ± 0.087, respectively. For the same compound, the IRF reporter in assay [2] (agonist: 3'3'-cGAMP 10 ug/mL) came to 1.07 ± 0.049; in assay [2] (agonist: LPS 0.1 ug/mL), 1.32 ± 0.21; in assay [2] (agonist: MPLA […]), 1.32 ± 0.24. The viability score in assay [3] was 0.997 (active).

`CC1Cc2ccccc2N1C(=O)C1CCCN1S(=O)(=O)c1ccc(Cl)cc1` (stereo unspecified): the NF-kB reporter was determined as 0.835 ± 0.043 in assay [1] (setting [4]), 0.905 ± 0.12 in assay [1] (agonist: LPS 0.1 ug/mL) and 1.27 ± 0.25 in assay [1] (agonist: MPLA […]). The figures for the IRF reporter in assay [2] (agonist: 3'3'-cGAMP 10 ug/mL), in assay [2] (agonist: LPS 0.1 ug/mL) and in assay [2] (agonist: MPLA […]) were 1.01 ± 0.061, 1.22 ± 0.18 and 1.47 ± 0.52, respectively. Moreover, the viability score in assay [3] is 0.97 (active).

With `COc1ccc(C(=O)Nc2ccc(Br)c(C)c2)cc1`, the NF-kB reporter came out at 1.03 ± 0.089 in assay [1] (setting [4]), 1.1 ± 0.088 in assay [1] (agonist: LPS 0.1 ug/mL) and 1.1 ± 0.038 in assay [1] (agonist: MPLA […]). Further, the IRF reporter came out at 0.767 ± 0.029 in assay [2] (agonist: 3'3'-cGAMP 10 ug/mL), 1.01 ± 0.098 in assay [2] (agonist: LPS 0.1 ug/mL) and 1.2 ± 0.14 in assay [2] (agonist: MPLA […]). The viability score in assay [3] was 1 (active).

For `CCCCN(CCCC)CC(=O)Nc1c2c(nc3ccccc13)CCC2.O=C(O)C(=O)O`, the NF-kB reporter in assay [1] (setting [4]) came to 0.63 ± 0.035; in assay [1] (agonist: LPS 0.1 ug/mL), 1.1 ± 0.067; in assay [1] (agonist: MPLA […]), 1.15 ± 0.068. Besides, the IRF reporter worked out at 1.38 ± 0.053 in assay [2] (agonist: 3'3'-cGAMP 10 ug/mL), 1.98 ± 0.13 in assay [2] (agonist: LPS 0.1 ug/mL) and 0.98 ± 0.15 in assay [2] (agonist: MPLA […]). In addition, the viability score in assay [3] was 0.308 (inactive).

For the compound `CC(C)C(=O)Nc1ccc([N+](=O)[O-])c(C(F)(F)F)c1`, the results for the NF-kB reporter in assay [1] (setting [4]), in assay [1] (agonist: LPS 0.1 ug/mL) and in assay [1] (agonist: MPLA […]) were 1.42 ± 0.3, 1.06 ± 0.077 and 1.25 ± 0.2, respectively. The IRF reporter in assay [2] (agonist: 3'3'-cGAMP 10 ug/mL) stood at 0.762 ± 0.04; in assay [2] (agonist: LPS 0.1 ug/mL), 0.97 ± 0.11; in assay [2] (agonist: MPLA […]), 1.04 ± 0.12. Besides, the viability score in assay [3] was 0.968 (active).

In the case of `CCOC(=O)OC(C)OC1=C(C(=O)Nc2ccccn2)N(C)S(=O)(=O)c2ccccc21` (stereo unspecified), the values for the NF-kB reporter in assay [1] (setting [4]), in assay [1] (agonist: LPS 0.1 ug/mL) and in assay [1] (agonist: MPLA […]) were 1.12 ± 0.15, 1.28 ± 0.25 and 0.995 ± 0.056, respectively. The IRF reporter in assay [2] (agonist: 3'3'-cGAMP 10 ug/mL) was 0.948 ± 0.029; in assay [2] (agonist: LPS 0.1 ug/mL), 1.37 ± 0.34; in assay [2] (agonist: MPLA […]), 1.32 ± 0.12. In assay [3], the viability score was 0.989 (active).

With `Cc1cccc(CCC(=O)N2CCCC(Oc3ccnc(C)n3)C2)c1` (stereo unspecified), the figures for the NF-kB reporter in assay [1] (setting [4]), in assay [1] (agonist: LPS 0.1 ug/mL) and in assay [1] (agonist: MPLA […]) were 1.02 ± 0.09, 1.14 ± 0.11 and 1.06 ± 0.15, respectively. The results for the IRF reporter in assay [2] (agonist: 3'3'-cGAMP 10 ug/mL), in assay [2] (agonist: LPS 0.1 ug/mL) and in assay [2] (agonist: MPLA […]) were 0.731 ± 0.057, 1.19 ± 0.085 and 1.16 ± 0.24, respectively. Moreover, the viability score in assay [3] is 0.963 (active).
